Test results as given in the supplement of paper PMC10849652.
Of roughly 8,800 targets only a part is listed; those with a hit were picked by preference. About 0.5% of all pairs of compound and target were hits. A number with no mark means an inactive call.

Experiments:
Assay in all cases: log2 fold change, soluble protein after heating vs DMSO (PISA); higher = thermal stabilisation; K562 lysate, 10 uM; active = over 0.2 and 3.5 SD of the protein, either way, in both replicates (recomputed)
[1] = compound: C#Cc1cccc(Nc2ncnc3cc(OCCOC)c(OCCOC)cc23)c1 [erlotinib]
Summary of the method: (§1)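 K562 pellets were dounce-homogenised in PBS pH 7.4 with 1 mM MgCl2, and the crude extract at 1 mg/mL protein was treated with 10 μM compound for 30 min. Aliquots were heated for 3 min across 48°C-58°C, pooled, and brought to 0.5% NP-40 at 4°C; soluble protein was the supernatant after 21,000xg for 90 min. Soluble protein was quantified by TMTpro 16plex LC-MS/MS with channel sums equalised, and reported as log2 fold change in thermal stability against DMSO controls, with values from duplicates.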

[2] = compound: C/C(=N\NC(=O)C1=CC(=CC=C1)S(=O)(=O)N2CCOCC2)/C3=C(C=CC(=C3)Cl)O
Summary of the method: as §1

[3] = compound: C1=CC(=CC=C1C2=NC3=C(N2)C=C(C=C3)C(=O)N)OC4=CC=C(C=C4)Cl
Summary of the method: as §1

[4] = compound: C1=CC2=C(C=CC(=C2)/C=C\3/C(=O)NC(=NCC4=CC=CS4)S3)N=C1
Summary of the method: as §1

[5] = compound: C1=CC2=NC=CN=C2C=C1/C=C/3\C(=O)NC(=O)S3
Summary of the method: as §1

[6] = compound: C1=CC=C(C=C1)C2=NC(=C(N2)C3=CC=NC=C3)C4=CC(=C(C=C4)Cl)O
Summary of the method: as §1

[7] = compound: C1=CC=C2C(=C1)C3=NNC4=CC=CC(=C43)C2=O
Summary of the method: as §1

[8] = compound: C1CCN(C1)C(=O)NC2=CC=CC(=C2)NC3=NC=C(C(=N3)NCCC4=CN=CN4)Br
Summary of the method: as §1

[9] = compound: C1CN(CCC1(CC2=CC=C(C=C2)Cl)N)C3=NC=NC4=C3C=CN4
Summary of the method: as §1

[10] = compound: C1COCCN1CCN2C3=CC=CC=C3N=C2NC(=O)C4=CC(=CC=C4)[N+](=O)[O-] [IRAK-1-4 Inhibitor I]
Summary of the method: as §1

[11] = compound: C=CC(=O)N1CCC[C@@H](n2nc(-c3ccc(Oc4ccccc4)cc3)c3c(N)ncnc32)C1 [ibrutinib]
Summary of the method: as §1

[12] = compound: CC(C)(C)Cn1c(N)nc2ccc(-c3[nH]c(C(C)(C)C)nc3-c3ccc(F)cc3)nc21 [ralimetinib]
Summary of the method: as §1

[13] = compound: CC(C)(O)CC(=O)NCCn1ccc2ncnc(Nc3ccc(Oc4cccc(C(F)(F)F)c4)c(Cl)c3)c21
Summary of the method: as §1

[14] = compound: CC(C)C1=C2N=C(C=C(N2N=C1)NCC3=CC=CC=C3)NCCCCCCN
Summary of the method: as §1

[15] = compound: CC1=C(C(CC(=O)N1)C2=CC=C(C=C2)C(F)(F)F)C(=O)NC3=C(C=C4C(=C3)C=NN4)F
Summary of the method: as §1

[16] = compound: CC1=C(C2=C(C=C1)C(=O)C3=CC=CC=C3N2CCCN)C
Summary of the method: as §1

[17] = compound: CC1=C(C=C(C=C1)NC(=O)C2=CC(=CC=C2)C(C)(C)C#N)NC3=CC4=C(C=C3)N=CN(C4=O)C
Summary of the method: as §1

[18] = compound: CC1=C(C=C(C=C1)NC(=O)C2=CC(=CC=C2)N(C)C)NC(=O)C3=CC=C(C=C3)O
Summary of the method: as §1

[19] = compound: CC(=O)c1cnc2ccc(-c3cc(Cl)c(O)c(Cl)c3)nc2c1N[C@H]1CC[C@H](CN(C)C)CC1
Summary of the method: as §1

[20] = compound: CC1=CC=C(C=C1)SC2=C3C=C(SC3=CN=C2)C(=O)N
Summary of the method: as §1

UniProt Q9UPT9, sequence (Q9UPT9 whole entry, looked up): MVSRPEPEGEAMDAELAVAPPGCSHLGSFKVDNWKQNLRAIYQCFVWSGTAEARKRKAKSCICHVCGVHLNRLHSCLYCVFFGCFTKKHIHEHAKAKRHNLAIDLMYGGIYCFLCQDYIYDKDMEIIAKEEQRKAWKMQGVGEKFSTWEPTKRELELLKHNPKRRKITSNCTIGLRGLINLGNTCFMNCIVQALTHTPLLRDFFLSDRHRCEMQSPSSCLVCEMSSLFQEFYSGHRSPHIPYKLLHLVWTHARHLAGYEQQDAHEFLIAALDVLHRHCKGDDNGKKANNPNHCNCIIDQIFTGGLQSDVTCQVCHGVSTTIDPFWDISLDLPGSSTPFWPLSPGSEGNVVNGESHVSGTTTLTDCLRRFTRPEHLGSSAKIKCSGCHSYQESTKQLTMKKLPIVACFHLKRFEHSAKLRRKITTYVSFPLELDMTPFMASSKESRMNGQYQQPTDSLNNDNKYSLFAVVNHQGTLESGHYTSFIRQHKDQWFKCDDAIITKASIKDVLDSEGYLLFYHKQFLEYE
UniProt P40337, sequence (P40337 whole entry, looked up): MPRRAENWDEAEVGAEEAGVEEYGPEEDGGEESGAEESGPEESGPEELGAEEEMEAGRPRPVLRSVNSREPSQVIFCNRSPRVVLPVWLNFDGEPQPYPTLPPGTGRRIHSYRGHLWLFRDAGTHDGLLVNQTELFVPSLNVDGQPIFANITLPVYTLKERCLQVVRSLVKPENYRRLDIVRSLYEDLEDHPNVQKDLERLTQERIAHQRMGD
UniProt Q6PHR2, sequence (Q6PHR2 whole entry, looked up): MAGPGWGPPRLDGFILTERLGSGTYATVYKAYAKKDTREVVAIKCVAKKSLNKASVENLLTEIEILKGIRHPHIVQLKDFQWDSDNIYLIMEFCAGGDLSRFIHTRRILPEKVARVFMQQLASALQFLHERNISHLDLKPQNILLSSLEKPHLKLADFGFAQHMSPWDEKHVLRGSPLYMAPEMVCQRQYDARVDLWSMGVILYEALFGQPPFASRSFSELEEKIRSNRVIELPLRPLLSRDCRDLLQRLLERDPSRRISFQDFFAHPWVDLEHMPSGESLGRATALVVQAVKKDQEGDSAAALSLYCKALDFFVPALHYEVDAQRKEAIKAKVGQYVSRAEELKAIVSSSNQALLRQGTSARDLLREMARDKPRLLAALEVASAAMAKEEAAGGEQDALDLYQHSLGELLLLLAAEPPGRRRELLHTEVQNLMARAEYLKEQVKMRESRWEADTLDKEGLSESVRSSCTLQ
UniProt Q9H582, sequence (Q9H582 whole entry, looked up): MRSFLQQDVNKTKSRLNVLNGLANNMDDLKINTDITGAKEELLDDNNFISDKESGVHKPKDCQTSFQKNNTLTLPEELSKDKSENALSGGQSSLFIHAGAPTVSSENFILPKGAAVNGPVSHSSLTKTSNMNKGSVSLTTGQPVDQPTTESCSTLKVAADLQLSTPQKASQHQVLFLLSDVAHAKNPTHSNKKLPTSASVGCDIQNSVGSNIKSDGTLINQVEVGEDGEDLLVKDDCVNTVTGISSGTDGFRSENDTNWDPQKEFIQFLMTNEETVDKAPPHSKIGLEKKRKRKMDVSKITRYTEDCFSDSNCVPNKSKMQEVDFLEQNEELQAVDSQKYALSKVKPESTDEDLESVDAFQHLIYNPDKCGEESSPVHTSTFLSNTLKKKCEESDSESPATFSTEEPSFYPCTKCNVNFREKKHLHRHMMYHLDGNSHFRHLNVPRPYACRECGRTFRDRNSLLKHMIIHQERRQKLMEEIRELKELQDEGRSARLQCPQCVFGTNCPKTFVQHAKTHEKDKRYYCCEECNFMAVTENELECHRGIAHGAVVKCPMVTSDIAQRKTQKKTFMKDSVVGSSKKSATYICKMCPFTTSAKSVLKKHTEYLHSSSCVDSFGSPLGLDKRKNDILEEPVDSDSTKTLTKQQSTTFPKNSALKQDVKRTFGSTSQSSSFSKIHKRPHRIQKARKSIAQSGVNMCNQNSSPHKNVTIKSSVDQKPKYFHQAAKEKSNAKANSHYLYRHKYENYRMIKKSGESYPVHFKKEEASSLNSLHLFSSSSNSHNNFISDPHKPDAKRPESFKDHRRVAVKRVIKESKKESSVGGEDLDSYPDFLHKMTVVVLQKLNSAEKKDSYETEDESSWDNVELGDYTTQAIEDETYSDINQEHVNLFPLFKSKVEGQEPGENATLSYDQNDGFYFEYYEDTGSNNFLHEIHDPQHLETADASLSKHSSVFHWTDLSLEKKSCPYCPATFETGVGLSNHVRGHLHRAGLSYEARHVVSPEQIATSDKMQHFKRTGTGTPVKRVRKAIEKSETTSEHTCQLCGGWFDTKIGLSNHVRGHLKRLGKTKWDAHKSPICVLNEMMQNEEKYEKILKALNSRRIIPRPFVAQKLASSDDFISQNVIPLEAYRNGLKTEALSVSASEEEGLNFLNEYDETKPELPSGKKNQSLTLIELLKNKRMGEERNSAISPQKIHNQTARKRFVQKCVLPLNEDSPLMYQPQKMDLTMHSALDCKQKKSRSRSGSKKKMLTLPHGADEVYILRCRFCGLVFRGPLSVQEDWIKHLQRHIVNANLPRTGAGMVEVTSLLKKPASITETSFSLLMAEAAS
UniProt Q15776, sequence (Q15776 whole entry, looked up): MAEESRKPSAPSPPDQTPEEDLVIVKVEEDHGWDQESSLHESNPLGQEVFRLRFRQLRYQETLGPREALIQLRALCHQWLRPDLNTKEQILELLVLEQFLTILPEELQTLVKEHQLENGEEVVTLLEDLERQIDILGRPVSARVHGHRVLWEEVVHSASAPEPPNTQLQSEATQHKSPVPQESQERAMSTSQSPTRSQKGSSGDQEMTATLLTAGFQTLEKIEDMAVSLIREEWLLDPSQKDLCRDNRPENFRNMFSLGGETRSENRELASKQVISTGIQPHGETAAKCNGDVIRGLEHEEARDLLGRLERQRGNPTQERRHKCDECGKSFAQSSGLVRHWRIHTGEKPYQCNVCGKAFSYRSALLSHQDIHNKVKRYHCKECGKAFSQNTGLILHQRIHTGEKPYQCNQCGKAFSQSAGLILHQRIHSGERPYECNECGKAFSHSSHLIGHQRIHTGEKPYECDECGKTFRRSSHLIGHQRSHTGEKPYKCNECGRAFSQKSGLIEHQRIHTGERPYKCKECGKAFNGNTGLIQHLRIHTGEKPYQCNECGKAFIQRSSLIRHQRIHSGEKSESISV
UniProt Q9Y6I7, sequence (Q9Y6I7 whole entry, looked up): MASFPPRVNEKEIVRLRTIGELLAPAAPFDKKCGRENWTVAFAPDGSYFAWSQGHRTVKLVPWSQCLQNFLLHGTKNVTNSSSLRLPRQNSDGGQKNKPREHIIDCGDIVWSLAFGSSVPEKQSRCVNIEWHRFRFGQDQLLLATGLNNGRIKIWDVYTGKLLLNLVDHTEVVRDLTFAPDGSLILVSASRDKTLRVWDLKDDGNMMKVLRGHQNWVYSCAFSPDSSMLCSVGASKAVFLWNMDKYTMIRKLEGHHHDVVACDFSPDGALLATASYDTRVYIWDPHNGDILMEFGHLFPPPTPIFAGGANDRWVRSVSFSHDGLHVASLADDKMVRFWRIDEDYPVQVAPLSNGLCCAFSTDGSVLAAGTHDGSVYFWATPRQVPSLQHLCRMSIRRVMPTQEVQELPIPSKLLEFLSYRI
UniProt Q9NWK9, sequence (Q9NWK9 whole entry, looked up): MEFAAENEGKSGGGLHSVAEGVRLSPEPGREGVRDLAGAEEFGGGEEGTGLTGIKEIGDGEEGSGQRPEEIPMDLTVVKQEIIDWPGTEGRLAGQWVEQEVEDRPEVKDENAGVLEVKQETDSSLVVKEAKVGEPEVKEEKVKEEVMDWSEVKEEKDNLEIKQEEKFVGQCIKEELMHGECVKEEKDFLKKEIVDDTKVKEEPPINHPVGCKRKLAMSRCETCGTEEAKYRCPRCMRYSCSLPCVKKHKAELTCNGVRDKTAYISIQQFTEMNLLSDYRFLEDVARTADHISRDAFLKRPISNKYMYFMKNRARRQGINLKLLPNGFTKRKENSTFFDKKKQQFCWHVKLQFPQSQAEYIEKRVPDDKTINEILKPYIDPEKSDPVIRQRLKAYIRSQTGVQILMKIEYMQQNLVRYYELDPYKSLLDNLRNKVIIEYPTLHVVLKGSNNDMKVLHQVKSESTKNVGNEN
UniProt Q15906, sequence (Q15906 whole entry, looked up): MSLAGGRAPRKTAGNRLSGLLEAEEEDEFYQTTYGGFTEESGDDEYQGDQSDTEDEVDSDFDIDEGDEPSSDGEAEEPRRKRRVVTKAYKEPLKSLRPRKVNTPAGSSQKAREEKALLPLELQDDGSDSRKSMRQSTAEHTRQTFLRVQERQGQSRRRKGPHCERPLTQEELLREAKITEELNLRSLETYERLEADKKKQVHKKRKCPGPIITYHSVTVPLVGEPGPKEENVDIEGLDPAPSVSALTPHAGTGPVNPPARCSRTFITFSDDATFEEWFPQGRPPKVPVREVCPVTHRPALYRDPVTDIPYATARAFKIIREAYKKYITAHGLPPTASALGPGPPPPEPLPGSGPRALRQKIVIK
UniProt Q8IUH5, sequence (Q8IUH5 whole entry, looked up): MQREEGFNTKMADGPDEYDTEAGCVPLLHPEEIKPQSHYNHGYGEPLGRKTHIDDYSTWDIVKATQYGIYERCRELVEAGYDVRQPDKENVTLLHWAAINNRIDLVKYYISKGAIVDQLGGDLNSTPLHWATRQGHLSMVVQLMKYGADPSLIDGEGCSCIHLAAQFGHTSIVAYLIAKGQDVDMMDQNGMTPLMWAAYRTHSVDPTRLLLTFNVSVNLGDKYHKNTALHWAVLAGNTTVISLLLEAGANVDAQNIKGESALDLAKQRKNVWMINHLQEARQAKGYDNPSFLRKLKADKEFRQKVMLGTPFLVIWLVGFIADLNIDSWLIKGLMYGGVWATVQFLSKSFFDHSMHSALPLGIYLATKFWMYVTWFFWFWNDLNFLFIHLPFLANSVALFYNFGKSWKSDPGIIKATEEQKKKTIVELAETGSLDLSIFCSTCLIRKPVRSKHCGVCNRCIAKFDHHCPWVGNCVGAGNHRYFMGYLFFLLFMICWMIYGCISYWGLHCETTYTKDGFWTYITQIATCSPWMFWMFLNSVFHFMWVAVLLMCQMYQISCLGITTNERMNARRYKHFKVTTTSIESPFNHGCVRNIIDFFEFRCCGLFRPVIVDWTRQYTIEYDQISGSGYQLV

Target	log2 fold change [1]	log2 fold change [2]	log2 fold change [3]	log2 fold change [4]	log2 fold change [5]	log2 fold change [6]	log2 fold change [7]	log2 fold change [8]	log2 fold change [9]	log2 fold change [10]	log2 fold change [11]	log2 fold change [12]	log2 fold change [13]	log2 fold change [14]	log2 fold change [15]	log2 fold change [16]	log2 fold change [17]	log2 fold change [18]	log2 fold change [19]	log2 fold change [20]
VHL (UniProt P40337)	0.088	0.034	-0.016	0.059	0.032	-0.09	-0.003	-0.007	-0.107	0.02	0.033	0.09	-0.027	0.06	-0.045	-0.109	-0.013	0.024		
WSB1 (UniProt Q9Y6I7)						0.037				-0.093		0.08	-0.006			-0.037		-0.028		
ZNF845 (UniProt Q96IR2)	-0.033	-0.145	0.102	0.02	-0.09	0.047	-0.123			-0.044	0.087	0.093	0	-0.061	-0.047	0.072	0.005	-0.012	-0.039	-0.109
USP22 (UniProt Q9UPT9)	0.072	0.019	-0.025	0.048	-0.022	-0.003	-0.013	-0.021	0.004	-0.005	-0.031	0.023	0.006	0.027	-0.057	-0.034	0.065	0.056		
ULK3 isoform 4 (UniProt Q6PHR2)	0.156	0.149	-0.008	-0.151	-0.053		0.177	0.179	0.01		-0.08			-0.091		-0.06	0.094		-0.024	0.08
ZNHIT6 (UniProt Q9NWK9)	0.059	0.475	0.062	0.024	-0.007	-0.008	-0.068	0	0.014	0.003	-0.01	-0.032	0.005	0.001	0.036	-0.02	0.032	0.018	-0.097	-0.029
VPS72 (UniProt Q15906)	0.056	-0.036	0.046	-0.057		-0.04	0.052	0.024	0.059	-0.008		0.046	-0.06	-0.028	-0.098	0.005	0	-0.01	0.016	-0.038
UNC13A (UniProt Q9UPW8)	0.069		0.039											0.022	-0.053					
URGCP (UniProt Q8TCY9)		-0.024		-0.075	-0.01	-0.038	0.051			0.022	0.081	-0.07	-0.515 (active)		-0.05	0.008		-0.042		
ZSWIM8 isoform 4 (UniProt A7E2V4)	0.025	0.508 (active)	-0.053	0.02	-0.044	-0.021	-0.163	-0.239	0.109	-0.122	-0.08	0.101	-0.048	0.002	-0.017	0.28	-0.131	0.105		
ZNF346 (UniProt Q9UL40)	-0.057		-0.009		-0.035	-0.014		0.016	-0.002	0.015	-0.041	-0.019	-0.075	-0.012	-0.08	0.111	-0.019	-0.004	0.008	0.018
YBEY (UniProt P58557)	0.101	-0.164	0.009	-0.039			-0.031	-0.011	0.111					0.016		-0.029				
ZNF652 (UniProt Q9Y2D9)																	0.042			
ZKSCAN8 (UniProt Q15776)	-0.005	-0.418	-0.148	0.004		-0.001	-0.04	0.031	0.006	0.077		-0.021	-0.002	0.229	0.098	0.008	-0.008	0.04	0.514 (active)	-0.054
ZNF593 (UniProt O00488)	-0.084	-0.149	0.116	0.003	0.005	-0.098	0.059	0	0.084	0.003	0.018	0.096	0.013	-0.081		-0.017	-0.028	-0.034	0.17	-0.051
ZBTB40 (UniProt Q9NUA8)	-0.044	-0.019	-0.014	-0.075		-0.045	-0.017			-0.048		0.096	-0.012	0.057	0.081	-0.042	0.009	-0.007	0.035	-0.044
XPOT (UniProt F5GYW6)																			-0.027	0.041
ZNF146 (UniProt Q15072)																-0.187				
WAS (UniProt P42768)	0.023		0.074		-0.149			0.007	0.026		-0.06			-0.01	0.071	0.143				
WIPI1 (UniProt Q5MNZ9)	-0.025		-0.006		-0.016	-0.027		0.035	-0.013	-0.007	0.098	0.002	0.019	-0.008	0.1	-0.023	-0.005	-0.009	-0.062	-0.033
ZDHHC17 (UniProt Q8IUH5)		0.197		0.011		-0.082	-0.247	-0.066	-0.027	0.205		0.077	0.047		-0.001	0.161	-0.171	-0.067	-0.063	-0.032
ZSCAN21 (UniProt Q9Y5A6)								-0.022	0.037											
UNKL (UniProt E9PDK2)		-0.088		0.166	0.061		-0.122	0.155	0.156		-0.191					-0.086	0.025			
ZNF644 (UniProt Q9H582)	0.192	-0.085	0.071	0.075	0.066	-0.115	-0.04	0.036	-0.037	0.035	0.07	-0.023	0.052	0.038	-0.061	0.042	-0.005	-0.02		
WAC isoform 5 (UniProt Q9BTA9)	-0.01		-0.156			0.062				0.018		0.059	-0.145	-0.038		0.127		0.096		
ZNF281 (UniProt Q9Y2X9)	-0.191		-0.106			0.006				0.069		-0.055	0.081	0.039		-0.008	-0.081	-0.041		
